Test results as given in PubChem BioAssay (NCATS).
Inconclusive results are not listed. Activity calls are given as the source filed them. Unless noted, the call rests on the fitted dose curve; in most records, active means well fitted curve in the direction sought with a large enough effect; inconclusive means small, poorly fitted or top-dose-only effect, or another doubt; inactive means no such curve, though single readings can be large; an effect the other way counts as inactive or inconclusive.

Tests used:
[1] = target: Estrogen receptor (Homo sapiens) (UniProt P03372); assay: qHTS assay for small molecule antagonists of estrogen receptor alpha signaling (AID 588513; active means well fitted curve in the direction sought with a large enough effect in the signal ratio, with a control signal flat, not every such curve was filed as active; the % refers to the signal ratio; further: potency means the concentration at half of the fitted maximal effect)
Procedure, shortened: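 Antagonist-mode qHTS in ER-alpha-UAS-bla HEK 293 cells: compound titration, 0.5nM estradiol for 18 h, CCF4 fluorescence, Hill-derived IC50.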

[2] = qHTS assay for environmental chemicals that activate the Aryl hydrocarbon Receptor (AhR) signaling pathway (AID 651777); settings: 1A2-DRE human hepatoma cells, luciferase, 24 h; activation: stronger effect = higher value; further: % of control where 0% means no effect; nearly all actives have a fitted effect of over 15% in size
Procedure, shortened: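 Induction of CYP1A2 transcription through AhR is detected by luciferase in 1A2-DRE hepatoma cells. Compounds or DMSO act for 24 hr at 37 C before a 30 min One-Glo step at room temperature.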

[3] = qHTS assay for small molecule agonists of the antioxidant response element (ARE) signaling pathway measured by Nrf2-dependant transcriptional activity (AID 720636; active means well fitted curve in the direction sought with a large enough effect in the repeat runs; an effect the other way counts as inactive or inconclusive;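 further: HepG2 cells with an ARE-driven luciferase reporter; % of control where 0% means no effect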)
Procedure, shortened: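 We exposed ARE-luc HepG2 cells, seeded in assay medium with 1% dialyzed FBS and allowed 6 hr to adhere, to test compounds overnight (16 hr, 37 C) before measuring luciferase with ONE-Glo.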

[4] = qHTS assay for small molecule agonists of the antioxidant response element (ARE) signaling pathway measured by Nrf2-dependant transcriptional activity - cell viability counter screen (AID 720653; active means well fitted curve in the direction sought with a large enough effect in the repeat runs; an effect the other way counts as inactive or inconclusive; further: potency means the concentration at half of the fitted maximal effect; on max response: on the % scale 0 is the no-effect control and ±100 the full control effect); settings: ARE-bla HepG2 viability, CellTiter-Glo ATP luminescence, 16 h; max response: stronger effect = lower value
Procedure, shortened: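 ARE-bla HepG2 cells (2,000/well) rested 5 hrs at 37C/5% CO2, then exposed to compounds in DMSO for 16 hrs. Viability was read in the same wells as intracellular ATP by luminescence, 30 min at room temperature after reagent addition.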

[5] = qHTS assay for cell viability of the p53RE-bla HCT-116 cell line (AID 743292); further: nearly all actives have a fitted effect of over 55% in size; further: potency means the concentration at half of the fitted maximal effect
Procedure, shortened: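 In this qHTS counter-screen, metabolically competent p53RE-bla HCT-116 cells were counted via their ATP content. Compounds were applied for 16 h at 37 C and luciferase-coupled luminescence was measured.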

[6] = target: Vitamin D3 receptor (Homo sapiens) (UniProt P11473); assay: qHTS assay for small molecule agonists of vitamin D receptor signaling (AID 588543; calls by dose curve;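 further: 0% = DMSO basal and 100% = reference agonist control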)
Procedure, shortened: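 Measured: β-lactamase reporter activity (CCF4, 405 nm excitation, 460/530 nm emission) in HEK293T VDR-UAS-bla cells after 16 h compound exposure at 37 °C. Normalization against 50 nM 1α,25-dihydroxyvitamin D3 and DMSO; Hill-fit EC50.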

[7] = qHTS assay for small molecule agonists of retinoid X receptor alpha signaling (AID 588544; calls by dose curve; further: potency means the concentration at half of the fitted maximal effect;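 on activation: 0% = DMSO basal wells and 100% = reference agonist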); settings: HEK293T RXRa-UAS-bla, beta-lactamase reporter, 18 h; 530 nm emission
[8] = target: Retinoic acid receptor RXR-alpha (Homo sapiens) (UniProt P19793); assay: as above
[9] = target: Thyroid hormone receptor beta (Homo sapiens) (UniProt P10828); assay: qHTS assay for small molecule agonists of thyroid hormone receptor beta signaling (AID 588545; calls by dose curve)
Procedure, shortened: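 Agonist activity was read as beta-lactamase CCF4 fluorescence (405 ex, 460/530 em), scaled between DMSO (0%) and 10 nM T3 (100%), then Hill-fitted for EC50 and efficacy. HEK 293 TR-UAS-bla cells in 2% charcoal/dextran FBS medium were exposed 18 h at 37 C.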

[10] = qHTS assay for small molecule activators of the nuclear factor-kappa B (NF-kB) signaling pathway (AID 651749; active means well fitted activation curve with a large enough effect in the signal ratio; the % refers to the signal ratio; further: series mostly up to about 77 µM; % of control where 0% means no effect); settings: NF-kB-bla ME-180 cells, beta-lactamase FRET ratio, 16 h; activation: stronger effect = higher value
Procedure, shortened: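 Beta-lactamase reporter expression, controlled by NF-kB response elements in ME-180 cells, was quantified fluorometrically via FRET disruption; cells at 2,000/well had been incubated with 23 nL test compound for 16 hr.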

[11] = target: Peroxisome proliferator-activated receptor alpha (Homo sapiens) (UniProt Q07869); assay: qHTS assay for small molecule agonists of the peroxisome proliferator-activated receptor alpha (PPARalpha) signaling pathway (AID 651778); settings: PathHunter PPARalpha complementation, chemiluminescence, 6 h; max response: stronger effect = higher value; further: % of control where 0% means no effect
Procedure, shortened: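 Cells plated at 2,000/well and held overnight at 37 C, 5% CO2, then compound added by pin tool for 6 hr; after PathHunter detection reagent and 60 min at room temperature, chemiluminescence from enzyme complementation was read.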

[12] = qHTS assay for cell viability of HEK293 cells (AID 743288); settings: ATP luminescence (CellTiter-Glo), 18 h; max response: stronger effect = lower value; further: on the % scale 0 is the no-effect control and ±100 the full control effect; nearly all actives have a fitted effect of over 50% in size
Procedure, shortened: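 HEK293, 18 h, 37 C, ATP luminescence. Cells at 2,000/well were allowed at least 5 h to settle before dosing; CellTiter-Glo developed 30 min at RT.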

[13] = target: Nuclear receptor subfamily 1 group I member 2 (Rattus norvegicus) (UniProt Q9R1A7); assay: qHTS assay for small molecule activators of the rat pregnane X receptor (rPXR) signaling pathway (AID 651751; call rule not given here; further: 0% is about no effect); settings: rPXR reporter cells, luciferase (One-Glo), 24 h
[14] = qHTS assay for small molecule activators of the human pregnane X receptor (PXR) signaling pathway (AID 720659; call rule not given here; further: 0% is about no effect)
[15] = target: Peroxisome proliferator-activated receptor gamma (Homo sapiens) (UniProt P37231); assay: qHTS assay for small molecule agonists of peroxisome proliferator-activated receptor gamma signaling (AID 588536; active means well fitted curve in the direction sought with a large enough effect in the signal ratio, with a control signal flat, not every such curve was filed as active; the % refers to the signal ratio;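 further: 0% = DMSO basal wells and 100% = rosiglitazone at 2 µM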)
Procedure, shortened: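 This is an agonist-mode beta-lactamase reporter assay in HEK293 PPAR-gamma-UAS-bla cells with 1% charcoal/dextran FBS. Compound titrations ran 16 h at 37 C before CCF4 detection. EC50 and efficacy are Hill fits scaled to 2 uM rosiglitazone (100%) and DMSO basal.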

[16] = target: Peroxisome proliferator-activated receptor gamma (Homo sapiens) (UniProt P37231); assay: qHTS assay for small molecule antagonists of peroxisome proliferator-activated receptor gamma signaling (AID 588537; active means well fitted inhibition curve with a large enough effect in the signal ratio, with a control signal flat, not every such curve was filed as active; the % refers to the signal ratio;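 further: reporter cells co-stimulated with 50 nM rosiglitazone agonist during compound treatment; % of control where 0% means no effect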)
Procedure, shortened: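 HEK293 cells, PPAR-gamma-UAS-bla, 3000/well. Pre-incubation 6-6.5 h, 37 C. Compound titration with rosiglitazone 50 nM final, 16 h. CCF4 dye, 2 h RT, dual-emission fluorescence.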

[17] = qHTS assay for small molecule antagonists of retinoid X receptor alpha signaling (AID 588546; active means well fitted inhibition curve with a large enough effect in the signal ratio, with a control signal flat, not every such curve was filed as active; the % refers to the signal ratio; further: potency means the concentration at half of the fitted maximal effect;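 on max response: cells stimulated with 9-cis-retinoic acid as agonist; on the % scale 0 is the no-effect control and ±100 the full control effect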); settings: HEK293T RXRa-UAS-bla, beta-lactamase ratio, antagonist mode; measured here: W530 green channel, cytotoxicity proxy
Procedure, shortened: (§1)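 Beta-lactamase reporter inhibition, read as CCF4 fluorescence ratio (ex 405, em 460/530 nm) after 2 h at RT. HEK293T UAS-bla cells, 2500/well, were stimulated with 9-cis-RA at 500 or 100 nM final alongside test compound for 18 h at 37 C.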

[18] = target: Retinoic acid receptor RXR-alpha (Homo sapiens) (UniProt P19793); assay: as above; settings: HEK293T RXRa-UAS-bla, beta-lactamase ratio, antagonist mode
Procedure, shortened: as §1

[19] = target: Thyroid hormone receptor beta (Homo sapiens) (UniProt P10828); assay: qHTS assay for small molecule antagonists of thyroid hormone receptor beta signaling (AID 588547; active means well fitted inhibition curve with a large enough effect in the signal ratio, with a control signal flat, not every such curve was filed as active; the % refers to the signal ratio; further: potency means the concentration at half of the fitted maximal effect;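 on activity change % (negative = inhibition): cells stimulated with 0.4 nM T3 agonist during compound exposure; series mostly up to about 77 µM; on the % scale 0 is the no-effect control and ±100 the full control effect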); settings: TR-UAS-bla HEK293, beta-lactamase ratio, antagonist mode, 18 h
Procedure, shortened: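 TR-UAS-bla GripTite HEK293 cells in 2% charcoal/dextran FBS medium were preincubated 4 h at 37 C, given compound (0.59 nM to 92 uM) plus 0.4 nM T3 (final) for 18 h, then CCF4 for 2 h at RT; Hill fit gave IC50.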

[20] = qHTS assay for small molecule activators of the p53 signaling pathway (AID 651743; active means well fitted activation curve with a large enough effect in the signal ratio, not every such curve was filed as active; the % refers to the signal ratio; further: series mostly up to about 92 µM; % of control where 0% means no effect); settings: HCT-116 p53RE-bla, beta-lactamase FRET ratio, 16 h; activation: stronger effect = higher value
Procedure, shortened: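 Here HCT-116 cells with an integrated p53-responsive beta-lactamase gene were incubated with compounds (16 hours, 37 C) after a 5-hour plating period; beta-lactamase activity was detected as fluorescence intensity via B/G FRET substrate.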

Chain of Nuclear receptor subfamily 1 group I member 2 (Rattus norvegicus) (Q9R1A7 whole entry, looked up): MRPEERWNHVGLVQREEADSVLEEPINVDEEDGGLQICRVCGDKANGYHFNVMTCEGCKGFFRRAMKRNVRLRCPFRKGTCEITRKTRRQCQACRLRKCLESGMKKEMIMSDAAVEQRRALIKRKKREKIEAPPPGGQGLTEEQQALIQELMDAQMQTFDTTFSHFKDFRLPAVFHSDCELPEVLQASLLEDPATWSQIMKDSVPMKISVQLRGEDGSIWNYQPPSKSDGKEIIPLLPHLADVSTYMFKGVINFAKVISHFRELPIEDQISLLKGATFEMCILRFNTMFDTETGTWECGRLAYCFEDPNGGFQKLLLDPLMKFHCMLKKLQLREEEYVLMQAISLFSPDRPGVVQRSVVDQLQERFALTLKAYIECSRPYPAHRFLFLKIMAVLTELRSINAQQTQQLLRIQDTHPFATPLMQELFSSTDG
Chain of Peroxisome proliferator-activated receptor gamma (Homo sapiens) (P37231 whole entry, looked up): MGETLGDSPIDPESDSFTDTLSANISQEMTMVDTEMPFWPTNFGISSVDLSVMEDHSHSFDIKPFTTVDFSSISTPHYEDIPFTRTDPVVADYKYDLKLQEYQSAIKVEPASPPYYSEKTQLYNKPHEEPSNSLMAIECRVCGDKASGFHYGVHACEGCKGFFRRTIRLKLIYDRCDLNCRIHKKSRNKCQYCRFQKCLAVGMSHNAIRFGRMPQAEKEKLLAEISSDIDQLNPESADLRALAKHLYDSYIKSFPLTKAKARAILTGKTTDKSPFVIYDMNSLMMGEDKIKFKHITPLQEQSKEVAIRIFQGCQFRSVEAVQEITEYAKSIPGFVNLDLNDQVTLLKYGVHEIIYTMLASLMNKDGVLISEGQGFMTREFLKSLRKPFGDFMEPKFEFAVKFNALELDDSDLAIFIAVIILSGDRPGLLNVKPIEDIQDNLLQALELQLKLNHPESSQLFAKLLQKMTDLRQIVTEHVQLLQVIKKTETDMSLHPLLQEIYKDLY
Chain of Vitamin D3 receptor (Homo sapiens) (P11473 whole entry, looked up): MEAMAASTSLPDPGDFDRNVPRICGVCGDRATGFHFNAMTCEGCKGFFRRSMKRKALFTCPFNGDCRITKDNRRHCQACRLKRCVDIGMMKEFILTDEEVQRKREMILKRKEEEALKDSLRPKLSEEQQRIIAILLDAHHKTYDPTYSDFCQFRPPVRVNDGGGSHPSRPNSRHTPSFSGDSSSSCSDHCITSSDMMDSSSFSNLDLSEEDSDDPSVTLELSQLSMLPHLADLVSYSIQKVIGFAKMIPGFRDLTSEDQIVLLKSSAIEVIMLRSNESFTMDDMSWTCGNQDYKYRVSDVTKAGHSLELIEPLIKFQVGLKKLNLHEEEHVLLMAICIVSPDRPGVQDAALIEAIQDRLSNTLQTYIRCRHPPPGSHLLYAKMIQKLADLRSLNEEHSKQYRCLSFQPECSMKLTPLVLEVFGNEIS
Chain of Peroxisome proliferator-activated receptor alpha (Homo sapiens) (Q07869 whole entry, looked up): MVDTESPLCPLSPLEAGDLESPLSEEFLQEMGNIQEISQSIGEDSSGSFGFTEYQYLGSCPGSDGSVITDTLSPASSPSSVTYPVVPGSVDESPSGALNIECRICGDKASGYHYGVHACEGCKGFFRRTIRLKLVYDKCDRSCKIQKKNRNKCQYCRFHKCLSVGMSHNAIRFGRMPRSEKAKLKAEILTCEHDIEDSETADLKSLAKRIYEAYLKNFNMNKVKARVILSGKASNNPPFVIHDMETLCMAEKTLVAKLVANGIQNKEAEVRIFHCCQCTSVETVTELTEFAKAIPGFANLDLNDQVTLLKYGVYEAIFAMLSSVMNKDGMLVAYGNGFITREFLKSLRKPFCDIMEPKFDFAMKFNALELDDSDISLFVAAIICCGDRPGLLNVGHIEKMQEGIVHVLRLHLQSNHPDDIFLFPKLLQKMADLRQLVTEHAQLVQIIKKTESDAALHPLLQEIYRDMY
Chain of Retinoic acid receptor RXR-alpha (Homo sapiens) (P19793 whole entry, looked up): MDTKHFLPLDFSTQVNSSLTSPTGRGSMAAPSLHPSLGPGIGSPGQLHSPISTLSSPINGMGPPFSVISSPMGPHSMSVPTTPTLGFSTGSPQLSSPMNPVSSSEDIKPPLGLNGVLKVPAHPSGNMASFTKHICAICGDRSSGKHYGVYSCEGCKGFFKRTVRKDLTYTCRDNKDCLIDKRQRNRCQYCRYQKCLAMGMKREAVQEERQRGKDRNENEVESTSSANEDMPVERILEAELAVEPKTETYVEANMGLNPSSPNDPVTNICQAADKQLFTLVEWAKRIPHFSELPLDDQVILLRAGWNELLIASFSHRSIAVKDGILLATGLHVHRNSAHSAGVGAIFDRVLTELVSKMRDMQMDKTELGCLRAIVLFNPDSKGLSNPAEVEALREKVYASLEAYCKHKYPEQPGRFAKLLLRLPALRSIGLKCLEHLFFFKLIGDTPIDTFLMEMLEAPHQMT
Chain of Thyroid hormone receptor beta (Homo sapiens) (P10828 whole entry, looked up): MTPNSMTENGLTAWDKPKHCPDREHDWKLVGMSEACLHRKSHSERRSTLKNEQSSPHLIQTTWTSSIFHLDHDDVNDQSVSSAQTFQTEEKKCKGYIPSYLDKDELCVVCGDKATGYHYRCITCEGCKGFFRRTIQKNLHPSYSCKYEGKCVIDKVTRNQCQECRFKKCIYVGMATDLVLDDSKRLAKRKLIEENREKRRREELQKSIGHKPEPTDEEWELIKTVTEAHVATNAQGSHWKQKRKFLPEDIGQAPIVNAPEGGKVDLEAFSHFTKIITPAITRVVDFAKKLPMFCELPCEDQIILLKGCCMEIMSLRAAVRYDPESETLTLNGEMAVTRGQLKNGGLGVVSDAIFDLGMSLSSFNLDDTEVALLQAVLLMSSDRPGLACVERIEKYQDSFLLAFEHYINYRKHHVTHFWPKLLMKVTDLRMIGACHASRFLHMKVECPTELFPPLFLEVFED
Chain of Estrogen receptor (Homo sapiens) (P03372 whole entry, looked up): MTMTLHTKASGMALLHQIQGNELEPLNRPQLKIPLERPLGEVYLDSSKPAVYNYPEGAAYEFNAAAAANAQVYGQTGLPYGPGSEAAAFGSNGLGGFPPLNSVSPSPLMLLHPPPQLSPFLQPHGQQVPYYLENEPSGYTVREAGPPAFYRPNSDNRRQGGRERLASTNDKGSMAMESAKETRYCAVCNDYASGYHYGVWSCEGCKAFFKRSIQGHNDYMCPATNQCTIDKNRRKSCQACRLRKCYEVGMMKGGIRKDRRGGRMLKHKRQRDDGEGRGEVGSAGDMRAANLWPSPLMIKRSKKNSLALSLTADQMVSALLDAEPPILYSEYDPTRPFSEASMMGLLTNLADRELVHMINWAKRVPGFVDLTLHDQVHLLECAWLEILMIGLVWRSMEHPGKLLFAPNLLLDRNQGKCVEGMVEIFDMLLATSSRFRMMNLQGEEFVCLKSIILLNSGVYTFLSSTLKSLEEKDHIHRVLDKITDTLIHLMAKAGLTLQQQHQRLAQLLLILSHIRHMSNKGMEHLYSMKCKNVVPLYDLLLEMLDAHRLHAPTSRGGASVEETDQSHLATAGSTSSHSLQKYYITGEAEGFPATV

CO/N=C1\C[C@]2(C[C@@H]3C[C@@H](C/C=C(\C)C[C@@H](C)/C=C/C=C4\CO[C@@H]5[C@H](O)C(C)=C[C@@H](C(=O)O3)[C@]45O)O2)O[C@H](/C(C)=C/C(C)C)[C@H]1C
inactive: activation [2] 0.384% | Potency [3]
active: Potency [1] 7.94 µM [inhibitor] | Potency [4] 44.7 µM | Potency [5] 28.2 µM

O=C(O)CN(CCCN(CC(=O)O)CC(=O)O)CC(=O)O
-16.9%: max response [7]
inactive: outcome [6] | Potency [8] | Potency [9] | activation [10] 0.672% | activation [2] 0.0297% | max response [11] 0.851% | Potency [3] | max response [4] -7.74% | max response [12] -11% | Potency [5] | max response [13] -5.79% | outcome [14]

O=C(O)CN(CCO)CCN(CC(=O)O)CC(=O)O
inactive: outcome [15] | Potency [16] | outcome [6] | Potency [8] | Potency [9] | max response [18] -2.39% | activity change % (negative = inhibition) [19] -8.14% | activation [20] -0.291% | activation [10] -1.52% | activation [2] -0.73% | Potency [3] | max response [4] -1.05% | max response [12] -11.1% | Potency [5] | max response [13] 1.3% | outcome [14]
-2.45%: max response [17]
-15.4%: max response [7]

O=[N+]([O-])C(CO)(CO)CO
-11.5%: max response [7]
inactive: Potency [1] | outcome [15] | Potency [16] | outcome [6] | Potency [8] | Potency [9] | max response [18] 4.16% | activation [20] 7.94% | activation [10] 0.34% | activation [2] -1.19% | max response [11] -3.92% | Potency [3] | max response [4] -10% | max response [12] -13.7% | Potency [5] | max response [13] 0.128% | outcome [14]
-5.31%: max response [17]

O=c1[nH]sc2ccccc12
active: Potency [18] 20 µM | Potency [19] 15.8 µM
-44.3%: max response [17]
inactive: Potency [16] | outcome [6] | activation [20] -3.28% | activation [10] -1.58% | activation [2] 2.41% | max response [11] -8.62% | max response [4] -17.7% | outcome [14]

COc1ccccc1NC(=O)CC(C)=O
7.64%: max response [17]
inactive: Potency [1] | outcome [15] | outcome [6] | max response [18] -16% | activity change % (negative = inhibition) [19] -1.32% | activation [20] -7.86% | activation [10] -0.04% | activation [2] 6.41% | max response [11] 0.153% | Potency [3] | max response [4] 2.57% | max response [12] -19.2% | Potency [5] | max response [13] 5.67%

CCCCCCCC(=O)Oc1c(Br)cc(C#N)cc1Br
-14.9%: max response [7]
-5.85%: max response [17]
inactive: outcome [15] | Potency [16] | outcome [6] | Potency [8] | Potency [9] | max response [18] -20.9% | activity change % (negative = inhibition) [19] -2.51% | activation [20] 6.26% | activation [10] -2.23% | max response [4] 0.905% | max response [12] -6.14% | Potency [5] | max response [13] -8.28% | outcome [14]

CCCCCCCCCCCCCC(=O)OC
-10%: max response [17]
inactive: outcome [15] | Potency [16] | Potency [8] | Potency [9] | max response [18] -1.05% | activity change % (negative = inhibition) [19] 3.36% | activation [10] 0.501% | activation [2] 0.0228% | max response [11] 0.157% | Potency [3] | max response [4] -15.8% | max response [12] 4.18% | Potency [5] | max response [13] 2.49% | outcome [14]
0.848%: max response [7]

CC(C)CCCCCCc1ccc(OCCOCCO)cc1
-48.7%: max response [7]
active: Potency [1] 28.2 µM [inhibitor] | Potency [8] 3.55 µM
inactive: activation [2] -9.42% | Potency [3] | max response [4] -4.66% | max response [13] -16.1%

CC(C)CCCCCOC(=O)CS
-0.354%: max response [7]
inactive: Potency [1] | outcome [15] | Potency [16] | Potency [8] | Potency [9] | max response [18] -5.77% | activity change % (negative = inhibition) [19] -8.58% | activation [10] 3.32% | activation [2] -0.874% | max response [11] 0.461% | Potency [3] | max response [4] -0.966% | max response [12] -8.32% | Potency [5] | max response [13] -1.37% | outcome [14]
-2.29%: max response [17]

CN(C)c1nc(=O)n(C2CCC(O)CC2)c(=O)n1C (stereo not given)
-9.86%: max response [7]
inactive: outcome [15] | Potency [16] | outcome [6] | Potency [8] | Potency [9] | activity change % (negative = inhibition) [19] 11.1% | activation [20] 2.9% | activation [10] -0.848% | activation [2] -0.637% | max response [11] -3.35% | Potency [3] | max response [12] -7.57% | Potency [5] | max response [13] -1.79% | outcome [14]

CCOC(=O)C(C)Oc1ccc(Oc2cnc3cc(Cl)ccc3n2)cc1 (stereo not given)
22.1%: max response [17]
inactive: outcome [15] | Potency [16] | outcome [6] | max response [18] -14.1% | activation [2] 1.27% | max response [11] 11.2% | max response [4] -11.5% | max response [12] 4.59% | outcome [14]

COc1nc(C)nc(NC(=O)NS(=O)(=O)c2ccccc2OCCCl)n1
inactive: outcome [15] | outcome [6] | Potency [9] | max response [18] 20.3% | activity change % (negative = inhibition) [19] 1.88% | activation [20] -4.39% | activation [10] 0.852% | activation [2] 2.11% | max response [11] 1.06% | Potency [3] | max response [4] 14.8% | max response [12] 6.67% | max response [13] 5.75% | outcome [14]
11.2%: max response [17]
